# Laboratory results: PubChem BioAssay (NCI)
# Compounds without any hit were thinned out: in the full panel of roughly 79,000, 15% have a hit. Values without a mark were called inactive. The source made the active and inactive calls. No stated cut-off is given here; in the data, active means growth inhibition above about 70%; inactive means the rest.
# Tests used:
# [1] = NCI Yeast Anticancer Drug Screen. Data for the wt1 strain (AID 149);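 further: 0% = growth of vehicle-treated wt1 cultures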; conditions: S. cerevisiae wt1 strain (SPY 50644) growth inhibition, hits give high values
# Method in brief: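 Measured: growth of wt1 yeast under compound versus vehicle treatment, reported as inhibition.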
# [2] = NCI Yeast Anticancer Drug Screen. Data for the rad50EPP+ strain (AID 151);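 further: 0% = growth of vehicle-treated control cultures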; conditions: S. cerevisiae rad50 mutant strain, hits give high values
# Method in brief: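 In this screen, rad50EPP+ yeast were exposed to compounds. Growth inhibition was scored against vehicle-treated controls.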
# [3] = NCI Yeast Anticancer Drug Screen. Data for the mgt1 strain (AID 153); conditions: S. cerevisiae mgt1 mutant growth inhibition, hits give high values
# Method in brief: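 mgt1 strain exposed; growth vs vehicle control recorded as inhibition.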
# [4] = NCI Yeast Anticancer Drug Screen. Data for the rad50 strain (AID 155);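 further: 0% = growth of vehicle-only cultures of the same strain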; conditions: S. cerevisiae rad50 strain growth inhibition, hits give high values
# Method in brief: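 Growth of the mutant yeast was measured after compound exposure and referenced to vehicle-treated cultures.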
# [5] = NCI Yeast Anticancer Drug Screen. Data for the mec2-1 strain (AID 157); conditions: S. cerevisiae mec2-1 strain, hits give high values
# Method in brief: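 Vehicle-treated cultures served as reference for growth inhibition of compound-exposed mec2-1 yeast.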
# [6] = NCI Yeast Anticancer Drug Screen. Data for the rad14 strain (AID 159);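 further: 0% = growth of vehicle-treated control cultures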; conditions: S. cerevisiae rad14 strain growth inhibition, hits give high values
# Method in brief: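 Here, inhibition of yeast growth was measured after compound exposure, using a strain with a genetic defect in DNA damage repair and vehicle-treated cultures as the reference.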
# [7] = NCI Yeast Anticancer Drug Screen. Data for the sgs1 mgt1 strain (AID 161);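 further: 0% = growth of cultures given vehicle only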; conditions: S. cerevisiae sgs1 mgt1 strain, hits give high values
# Method in brief: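 Read-out: growth inhibition vs vehicle controls. Cells: mutant yeast strain deficient in DNA damage repair.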
# [8] = NCI Yeast Anticancer Drug Screen. Data for the CLN2oe strain (AID 163);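 further: 0% = growth of vehicle-only control cultures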; conditions: S. cerevisiae CLN2oe strain, hits give high values
# Method in brief: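 Inhibition relative to vehicle-treated yeast is reported. Cells: strain with genetic alteration in cell-cycle control, grown with compound.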
# [9] = NCI Yeast Anticancer Drug Screen. Data for the cln2 rad14 strain (AID 165);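 further: 0% = growth equal to vehicle treated cultures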; conditions: S. cerevisiae cln2 rad14 strain, hits give high values
# Method in brief: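 Each compound was tested on cln2 rad14 yeast. Inhibition of growth was calculated against vehicle-exposed controls.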
# [10] = NCI Yeast Anticancer Drug Screen. Data for the bub3 strain (AID 167); conditions: S. cerevisiae bub3 mutant strain, hits give high values
# Method in brief: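 Whole-cell yeast assay. The mutant strain was incubated with compounds, and growth inhibition was determined by comparison with vehicle-treated cells.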
# [11] = NCI Yeast Anticancer Drug Screen. Data for the wt2 strain (AID 169);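 further: 0% = growth of vehicle-treated yeast cultures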; conditions: S. cerevisiae wt2 strain growth inhibition, hits give high values
# Method in brief: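 Inhibition of yeast growth was determined after compound treatment, normalised to controls receiving only vehicle.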
# [12] = NCI Yeast Anticancer Drug Screen. Data for the mlh1 strain (AID 171);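 further: 0% = growth of vehicle-treated control cultures of the same strain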; conditions: S. cerevisiae mlh1 strain growth inhibition, hits give high values
# Method in brief: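 Vehicle-normalised growth inhibition of a repair- or checkpoint-altered yeast strain following compound treatment.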
# [13] = NCI Yeast Anticancer Drug Screen. Data for the sgs1 strain (AID 173);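 further: 0% = growth of vehicle-only control cultures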; conditions: S. cerevisiae sgs1 mutant, hits give high values
# Method in brief: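 Screen format: yeast with repair or checkpoint alterations, compound exposure, growth read relative to vehicle.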
# [14] = NCI Yeast Anticancer Drug Screen. Data for the mlh1 rad18 strain (AID 175); conditions: S. cerevisiae mlh1 rad18 strain growth inhibition, hits give high values
# Method in brief: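 Vehicle-treated cultures served as the reference for growth inhibition in a yeast strain carrying DNA damage repair alterations exposed to each compound.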
# [15] = NCI Yeast Anticancer Drug Screen. Data for the rad18 strain (AID 177); conditions: S. cerevisiae rad18 mutant growth inhibition, hits give high values
# Method in brief: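 Test articles were incubated with altered yeast defective in DNA damage repair. Results are given as inhibition of growth versus vehicle.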
# [16] = at 5.0 µM (retest, dose inferred, filed as 0.5)
# [17] = at 50.0 µM (retest, dose inferred, filed as 5.0)
smiles,measurement,setting,value
C=C(Cl)COC(=O)Nc1cccc(Cl)c1,growth inhibition,[1]; at 1.2 µM,-1%
same,growth inhibition,[1]; at 3.7 µM,-1%
same,growth inhibition,[1]; at 11.0 µM,1%
same,growth inhibition,[1]; at 33.0 µM,13%
same,growth inhibition,[1]; at 100.0 µM,90% (active)
same,growth inhibition,[2]; at 1.2 µM,7%
same,growth inhibition,[2]; at 3.7 µM,25%
same,growth inhibition,[2]; at 11.0 µM,52%
same,growth inhibition,[2]; at 33.0 µM,75% (active)
same,growth inhibition,[2]; at 100.0 µM,84% (active)
same,growth inhibition,[3]; at 1.2 µM,-14%
same,growth inhibition,[3]; at 3.7 µM,-6%
same,growth inhibition,[3]; at 11.0 µM,-11%
same,growth inhibition,[3]; at 33.0 µM,16%
same,growth inhibition,[3]; at 100.0 µM,96% (active)
same,growth inhibition,[4]; at 1.2 µM,8%
same,growth inhibition,[4]; at 3.7 µM,27%
same,growth inhibition,[4]; [16],0%
same,growth inhibition,[4]; at 11.0 µM,58%
same,growth inhibition,[4]; at 33.0 µM,80% (active)
same,growth inhibition,[4]; [17],79% (active)
same,growth inhibition,[4]; at 50.0 µM,82% (active)
same,growth inhibition,[4]; at 100.0 µM,97% (active)
same,growth inhibition,[5]; at 1.2 µM,-19%
same,growth inhibition,[5]; at 3.7 µM,-10%
same,growth inhibition,[5]; [16],-17%
same,growth inhibition,[5]; at 11.0 µM,-25%
same,growth inhibition,[5]; at 33.0 µM,0%
same,growth inhibition,[5]; [17],19%
same,growth inhibition,[5]; at 50.0 µM,3.15%
same,growth inhibition,[5]; at 100.0 µM,91% (active)
same,growth inhibition,[6]; at 1.2 µM,1%
same,growth inhibition,[6]; at 3.7 µM,2%
same,growth inhibition,[6]; at 11.0 µM,4%
same,growth inhibition,[6]; at 33.0 µM,39%
same,growth inhibition,[6]; at 100.0 µM,97% (active)
same,growth inhibition,[7]; [16],-14%
same,growth inhibition,[7]; [17],47%
same,growth inhibition,[7]; at 50.0 µM,45%
same,growth inhibition,[8]; at 1.2 µM,0%
same,growth inhibition,[8]; at 3.7 µM,-5%
same,growth inhibition,[8]; at 11.0 µM,-10%
same,growth inhibition,[8]; at 33.0 µM,3%
same,growth inhibition,[8]; at 100.0 µM,94% (active)
same,growth inhibition,[9]; [16],19%
same,growth inhibition,[9]; [17],16%
same,growth inhibition,[9]; at 50.0 µM,25.1%
same,growth inhibition,[10]; at 1.2 µM,-17%
same,growth inhibition,[10]; at 3.7 µM,-17%
same,growth inhibition,[10]; [16],-25%
same,growth inhibition,[10]; at 11.0 µM,-8%
same,growth inhibition,[10]; at 33.0 µM,9%
same,growth inhibition,[10]; [17],18%
same,growth inhibition,[10]; at 50.0 µM,34.4%
same,growth inhibition,[10]; at 100.0 µM,92% (active)
same,growth inhibition,[11]; at 1.2 µM,-3%
same,growth inhibition,[11]; at 3.7 µM,-1%
same,growth inhibition,[11]; at 11.0 µM,1%
same,growth inhibition,[11]; at 33.0 µM,39%
same,growth inhibition,[11]; at 100.0 µM,98% (active)
same,growth inhibition,[12]; at 1.2 µM,-6%
same,growth inhibition,[12]; at 3.7 µM,-1%
same,growth inhibition,[12]; at 11.0 µM,1%
same,growth inhibition,[12]; at 33.0 µM,36%
same,growth inhibition,[12]; at 100.0 µM,97% (active)
same,growth inhibition,[13]; at 1.2 µM,0%
same,growth inhibition,[13]; at 3.7 µM,3%
same,growth inhibition,[13]; at 11.0 µM,13%
same,growth inhibition,[13]; at 33.0 µM,63%
same,growth inhibition,[13]; at 100.0 µM,97% (active)
same,growth inhibition,[14]; [16],-13%
same,growth inhibition,[14]; [17],80% (active)
same,growth inhibition,[14]; at 50.0 µM,82.5% (active)
same,growth inhibition,[15]; at 1.2 µM,-1%
same,growth inhibition,[15]; at 3.7 µM,-2%
same,growth inhibition,[15]; at 11.0 µM,8%
same,growth inhibition,[15]; at 33.0 µM,55%
same,growth inhibition,[15]; at 100.0 µM,94% (active)
